Bioassay records deposited in PubChem by University of Kansas High Throughput Screening Laboratory.
The sample as a whole holds a higher share of hits than the screen did.
Pf apPOL block – Pf-apPOL inhibitors, biochemical, fluorescence; inhibition, % at 10 µM; AID 1794808, 2022; hit rate 0.25% among 210,000; Plasmodium falciparum apicoplast DNA polymerase (apPOL); Recombinant Pf-apPOL, molecular beacon fluorescence, 1.5 h
mHTT-CaM PPI inh – mutant huntingtin-calmodulin interaction inhibitors – biochemical, AlphaScreen, primary screen; P42858; AlphaScreen His-mHTT/GST-CaM binding, luminescence; inhibition, % at 15 µM; hit rate 3.6% among 190,000; AID 1671202, 2021
Numbers stand for hits; i = inactive; nt = not tested or not shown. Rule as the data show it: active = inhibition above about 50%; inactive = the rest.

SMILES	Pf apPOL block	mHTT-CaM PPI inh
COc1cc(C2C(C#N)=C(N)Oc3c2oc(CO)cc3=O)c([N+](=O)[O-])cc1OC (stereo unspecified)	i	i
O=C(C1CCCC1)N1CCCC(c2ccnc(Nc3cccc(F)c3)n2)C1 (stereo unspecified)	i	i
CN(CC(=O)Nc1nc(-c2ccco2)cs1)c1nc2ccccc2s1	i	77.0
O=c1ccc(-c2ccc(F)cc2)nn1CCc1nc(-c2ccc(F)cc2)no1	i	70
Cc1cc(S(=O)(=O)N2CCN(S(=O)(=O)c3ccc(Cl)c(C)c3)CC2)ccc1Cl	i	i
COc1cc(Sc2ccc(Cl)cc2)ccc1[N+](=O)[O-]	i	nt
CCn1ccc(C(=O)N2CCCC2c2nc(-c3cccc(C(F)(F)F)c3)no2)n1 (stereo unspecified)	i	88
CCC1CO/C(=C(\C(Sc2ccc(C)cc2)=C(Cl)Cl)[N+](=O)[O-])N1 (stereo unspecified)	i	i
COc1cc(NC(=O)/C=C/c2ccc(Cl)cc2Cl)ccc1NC(=O)c1ccco1	i	i
O=C1C(Nc2ccccc2)=C(N2CCCCC2)C(=O)c2ccccc21	i	i
COc1cc(/C=C2\C(=O)ON=C2C)cc(Cl)c1OCc1ccccc1F	i	60
COc1ccc(CCC(C)NCc2ccccc2OC)cc1 (stereo unspecified)	i	i
COc1ccc(N2CCN(C(=O)c3sc4cccc(F)c4c3OC)CC2)cc1	i	64
COc1ccc2c(C)c(-c3ccc(OC)c(OC)c3)c(=O)oc2c1	i	i
O=c1c(C=NCCCO)c(CSc2ccc(Cl)cc2)[nH]n1-c1nc2ccccc2s1	i	56.0
COc1cc(Br)c(CNCc2ccc3c(c2)OCO3)cc1OC	i	i
OCCSc1nnc(COc2ccc(Br)cc2)n1-c1ccccc1	i	57.3
Cc1cc(OCC(O)CNC(C)c2ccccc2)ccc1Cl (stereo unspecified)	i	100
Cc1ccc(C(=O)O)cc1-c1ccc(/C=C2/NC(=O)NC2=O)o1	i	i
Cc1cc(C)c(S(=O)(=O)N2CCCC(C)(C(=O)NCc3ccc(F)cc3)C2)cc1C (stereo unspecified)	i	61
N=C1NC(=O)C(CC(=O)Nc2ccc(NC(=O)CC3SC(N)=NC3=O)cc2)S1 (stereo unspecified)	i	i
CCOc1ccccc1NC(=O)C(=O)NCc1ccccc1C	i	i
O=C(NCCCN1CCCC1)c1ccc(N2CCNC(c3ccccc3)C2)nc1 (stereo unspecified)	i	56
CCC(=O)NC(Cc1ccccc1)c1nnc(N2CCCCCC2)o1 (stereo unspecified)	i	i
O=C1CCN(CCc2ccccc2)CCN1[C@H](CSc1ccccc1)c1ccccc1	i	100
SMILES	Pf apPOL block	mHTT-CaM PPI inh
CCCn1ccc2sc(C)c(C(=O)N3CCN(c4ccccc4)CC3)c2c1=O	i	i
COc1ccccc1NC(=O)N1CCN(C2=CC3=NC(C)CN3C=N2)CC1 (stereo unspecified)	i	i
O=C1NC(=S)NC1=CC=Cc1ccccc1	i	i
O=Cc1ccc(-c2ccc(S(=O)(=O)O)cc2)o1	i	76
COc1cc2c(cc1OC)C(COc1ccc(F)cc1)N(C(=O)C1CC1)CC2 (stereo unspecified)	i	i
c1cnc(-c2n[nH]c(C3CCCNC3)n2)cn1 (stereo unspecified)	i	72
CCSc1nnc(NC(=O)C2CCC(CNS(=O)(=O)CC)CC2)s1 (stereo unspecified)	i	i
CCCc1[nH]n(-c2ccc(F)cc2)c(=O)c1C=NC1CCCCC1	i	i
CCOc1ccc(-c2nnc(Nc3ccc(OC)c(C(N)=O)c3)c3ccccc23)cc1	i	65
COc1ccc(C2Nc3ccccc3NC3=C2C(=O)CC(c2cccs2)C3)c(OC)c1OC (stereo unspecified)	i	i
COc1ccc(C2Oc3ccc(Cl)cc3C3CC(c4ccco4)=NN32)cc1OC (stereo unspecified)	i	60.0
CC(=O)c1ccc(-c2ccc([C@H]3[C@@H]4C=CCC[C@@]4(C)C(=O)N3Cc3ccccc3)c(F)c2)cc1	i	i
O=[N+]([O-])C(=C1SCCS1)C(=C(Cl)Cl)N1CCOCC1	i	i
Cc1ccccc1OCc1nc(C#N)c(NCCCn2ccnc2)o1	i	i
CCOc1ccc(C=C2SC(=S)N(CCCCCC(=O)O)C2=O)cc1OC	i	i
CCOc1ccc(N=C2C(=O)Nc3ccc(C)c(Br)c32)cc1	i	57
COc1ccccc1CNC(=O)C1CCN(S(=O)(=O)N2CCOCC2)CC1	i	i
O=C(Nc1ccc(O)c2c(=O)cc(-c3ccccc3Cl)oc12)c1ccc(Cl)cc1Cl	i	i
CCN1CCN(C/C=C/c2ccc(N(C)C)cc2)CC1	i	i
COc1ccc(NNC(=O)c2c(-c3c(F)cccc3Cl)noc2C)cc1	i	nt
